In the library only some 2.1% were active in any assay of this set; here they are far more common.
D2 PAM-1: D2 dopamine receptor (human) potentiation; P14416; HEK293 T-REx D2, calcium flux, EC20 dopamine potentiation; potentiation, % at 10 µM; hit rate 0.34% among 340,000;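 active = potentiation over 3 SD above the plate norm, cut at about 30% in these data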; also: 0% is about no effect
Target sequence (P14416 whole entry, looked up): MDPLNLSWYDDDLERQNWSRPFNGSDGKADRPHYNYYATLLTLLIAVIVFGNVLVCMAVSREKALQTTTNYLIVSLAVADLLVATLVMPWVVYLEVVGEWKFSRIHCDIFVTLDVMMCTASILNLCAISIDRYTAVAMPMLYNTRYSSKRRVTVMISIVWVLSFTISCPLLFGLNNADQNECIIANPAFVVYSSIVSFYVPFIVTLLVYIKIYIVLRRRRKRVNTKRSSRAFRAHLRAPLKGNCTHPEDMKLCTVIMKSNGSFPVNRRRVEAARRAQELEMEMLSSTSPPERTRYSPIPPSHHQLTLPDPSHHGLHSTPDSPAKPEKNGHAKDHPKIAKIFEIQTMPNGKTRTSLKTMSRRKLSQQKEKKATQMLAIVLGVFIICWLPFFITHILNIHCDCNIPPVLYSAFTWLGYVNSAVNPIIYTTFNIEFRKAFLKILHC
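Potentiation of an EC20 dopamine calcium response is measured in a force-coupled, tetracycline-inducible Hek293 Trex D2 line. Compound-only kinetic reads over 180 s flag agonists before dopamine addition.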
LDHA inh: blocks human lactate dehydrogenase A. P00338. purified LDHA, NADH/diaphorase-resazurin fluorescence; hits give low values. AID 1347041. activity change, % (values are at about 110 or 230 µM). hit rate 0.15% among 480,000; in the data active = activity change below about -30%; inconclusive = mostly about -25% to -30%;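 also: plate controls were DMSO wells for no effect and wells without enzyme for full effect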
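Resorufin fluorescence (ex540/em590), read at 0 and 20 min after diaphorase/resazurin addition, reports the NADH left after a 5 min room-temperature reaction of 2 nM human LDH5 with 0.06 mM NADH and 0.2 mM pyruvate.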
D2 PAM-2: human D2 receptor positive allosteric modulation; P14416; DiscoveRx D2 beta-arrestin cells, luminescence, 90 min; 100% = 57 uM dopamine signal; potentiation, % (no concentration beside the values); hit rate 0.23% among 360,000; AID 624464; in the data active = potentiation above about 50%; inconclusive = mostly about 30% to 49%
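PathHunter beta-arrestin assay in DiscoveRx D2 cells. Compounds were added with an EC20 of dopamine (50 nM final) for 90 min at 37 deg C. Luminescence was read 1 h after detection reagent, with 57 uM dopamine as the EC100 control.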
D2 ag-1: activates the human D2 dopamine receptor; P14416; DiscoveRx PathHunter D2 beta-arrestin, luminescence, 90 min; 100% = 57 uM dopamine signal; activation, % (no concentration beside the values); hit rate 0.084% among 360,000; AID 624465; in the data active = activation above about 40%; inconclusive = between about 15% and that limit
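DiscoveRx PathHunter D2 beta-arrestin cells (2,100/well) attached overnight, then compound-stimulated 90 min at 37 C in HBSS/10 mM HEPES/0.1% Tween-20 buffer; beta-galactosidase complementation read by luminescence after 1 h at ambient temperature. Dopamine 57 uM final (EC100) as control.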
D2 antagonist: D2 dopamine receptor (human) antagonism. inhibition, % at 10 µM. P14416. HEK293 TREx D2 cells, calcium flux, dopamine EC80. hit rate 2% among 340,000; in the data active = inhibition above about 30%; inactive = below that, where a call was filed; also: 0% is about no effect
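Calcium mobilization kinetics were recorded at 1 s intervals in tetracycline-induced HEK293 T-REx D2 cells, first for 180 s after compound addition and then 180 s after EC80 dopamine.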
D2 ag-2: activates the human D2 dopamine receptor; P14416; HEK293 T-REx D2 cells, calcium flux agonist mode; activation, % at 2 µM; hit rate 0.53% among 340,000; AID 485358;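 active = activation over 3 SD above normal in the single-dose calcium agonist read, cut at about 30% in these data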; also: 0% is about no effect
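Calcium-flux readout, 1 cycle/sec over 180 s following compound pin transfer, in inducible HEK293 Trex D2 cells (force-coupled); dopamine controls included. Positive calcium responses during this window marked compounds as potential agonists.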
* marks the source's active call; other numbers are inactive results; u = inconclusive; x = no result shown.

SMILES	D2 PAM-1	LDHA inh	D2 PAM-2	D2 ag-1	D2 antagonist	D2 ag-2
COc1ccc(CNc2nc(=S)[nH]c3cc(OC)c(OC)cc23)cc1	-10	-19	-10	1	34*	0
CC(=O)N1c2ccc(S(=O)(=O)N(C)C3CCCCC3)cc2CC1C (stereo not given)	30*	-1	-11	-2	-7	0
Cc1ccc2[nH]c(=O)c(CN(CCCN3CCOCC3)C(=O)Nc3ccc(Cl)cc3)cc2c1	-1	-6	-14	4	31*	0
CCCCN1CCc2c(c3ccccc3n2Cc2ccccc2)C1	-25	1	-23	-1	-5	1
Cc1c(NC(=O)CSCc2ccc(Br)cc2)c(=O)n(-c2ccccc2)n1C	-6	-9	-5	-4	42*	0
O=C(Nc1nc(C23CC4CC(CC(C4)C2)C3)cs1)c1ccncc1	x	-3	x	x	x	x
Cc1cc(C)c(C)c(OCCCCN(C)Cc2ccccc2)c1	-19	-5	-4	2	31*	-1
COc1ccc(C2/C(=C(/O)c3ccc(S(=O)(=O)N4CCOCC4)cc3)C(=O)C(=O)N2CCN2CCOCC2)cc1 (stereo not given)	-8	-8	-9	-2	40*	1
COCCSc1ccccc1C(=O)Nc1ccc(Br)cc1	8	-1	-7	-3	25	0
COc1cccc(Nc2nc(-c3cc4cc(Br)ccc4oc3=O)cs2)c1	x	5	x	x	x	x
COc1ccc2ccccc2c1CN1CCN(C)CC1	-18	-2	-35	-2	40*	1
CN(CCC#N)C(=O)COC(=O)c1ccc(Cl)cc1O	-6	-5	0	-2	47*	1
OCCN1CCN(CC/C=C2/c3ccccc3Sc3ccc(C(F)(F)F)cc32)CC1	-22	-2	-29	2	83*	2
COc1ccc(C(=O)Nc2oc3ccccc3c(=O)c2-c2cccc(Cl)c2)cc1OC	x	3	x	x	x	x
CCOC(=O)c1c(NC(=O)CC)sc2c1CCN(Cc1ccccc1)C2	5	-5	-17	-6	-13	8
O=C(CSc1ccc(Br)cc1)NCC(c1ccco1)N1CCCCC1 (stereo not given)	0	-1	3	-4	39*	0
CCCn1c(N)c(N(CCOC)C(=O)c2ccc(F)cc2)c(=O)[nH]c1=O	x	-11	1	0	13	-2
O=C(C(=O)c1cccnc1)c1cccnc1	-6	-1	-24	-8	x	x
O=C(O)c1cccnc1SCC(F)(F)F	x	5	x	x	x	x
Cc1ccc(NC(=O)NCc2ccccn2)cc1	4	-8	-10	2	59*	-2
COc1cccc(-c2nn(C)c3sc(C(=O)NCc4ccco4)cc23)c1	-17	-1	-28	-3	36*	0
O=C(O)C(c1c[nH]c2ccccc12)N1CCc2ccccc2C1 (stereo not given)	x	-10	x	x	x	x
NC(=O)c1ccccc1NC(=O)C1(c2ccccc2)CCCC1	x	-6	x	x	x	x
Cc1cccc(N2CCN(CC(O)COc3ccccc3Cl)CC2)c1 (stereo not given)	-24	-1	-53	-5	71*	9
Cc1ccc(NC(=O)C2CCCN(S(=O)(=O)c3ccc4[nH]c(=O)oc4c3)C2)cc1N(C)C (stereo not given)	x	12	x	x	x	x
SMILES	D2 PAM-1	LDHA inh	D2 PAM-2	D2 ag-1	D2 antagonist	D2 ag-2
COCC(=O)NC1CC2CCCC(C1)N2Cc1ccccc1 (stereo not given)	-27	-1	-19	-1	42*	0
CC(Sc1nc(-c2ccco2)nc2ccccc12)C(=O)N(C(C)C)C(C)C (stereo not given)	x	-10	x	x	x	x
CCC(CC)c1nnc(NC(=O)CS(=O)(=O)Cc2ccccc2)s1	x	0	9	0	x	x
CCCCCCCCC(=O)NCCC1=CCCCC1	x	6	x	x	x	x
Cc1cc(S(=O)(=O)Nc2ccc3c(c2)n(C)c(=O)n3C)ccc1F	106*	-17	-1	-4	-5	0
COC(=O)C(Cc1ccccc1)NC(=O)CCNC(=O)c1ccc(Br)cc1 (stereo not given)	40*	-1	-5	-1	x	x
COc1ccc(/C=C/c2nnc(NC(C)=O)s2)cc1	8	-4	-6	-3	3	2
CCCC(=O)Nc1ccc2oc(-c3ccncc3)nc2c1	34*	-14	-6	-1	1	-1
CN(C)CCCNCCCNC(=O)c1ccccn1	-5	-1	-4	-1	19	-1
COc1ccc(CN2CCN(CCCc3ccccc3)CC2)c(OC)c1	-18	x	x	x	-11	0
COC(=O)c1ccc(CN2CCCC(C(=O)c3cc(F)ccc3OC)C2)cc1 (stereo not given)	-22	-6	-3	-1	17	1
COc1ccccc1N1CCN(CC(=O)N2N=CCC2c2ccccc2)CC1 (stereo not given)	-18	-1	-22	-10	42*	0
C=CCc1cccc(C=Nc2cc(Br)ccc2O)c1O	-2	11	72*	u	3	1
Cc1ccc(CNc2ccc(N3CCCCC3)cc2)s1	x	12	x	x	x	x
N#Cc1nc(-c2ccccc2Cl)oc1N1CCCCCC1	x	-12	x	x	x	x
O=C(NCCS(=O)(=O)N1CCN(c2ccccc2F)CC1)c1ccco1	-3	1	10	-1	-3	-1
CCOC(=O)C(=CNc1cc(C)nn1-c1ccc(C)cc1)C(=O)OCC	8	3	65*	-1	14	-1
O=C(O)c1cccc(NC(=O)c2cccc(S(=O)(=O)Nc3cccc(C(=O)O)c3)c2)c1	-11	-2	x	x	x	0
Cn1cccc1C(=O)OCC(=O)N1CC(=O)Nc2ccccc21	2	-7	-22	-4	34*	2
CCOc1ccc(CN(C)c2nc(-c3cccnc3)nc3ccccc23)cc1OC	-14	-2	-6	0	36*	0
Cc1[nH]c2ccccc2c1C(=O)/C(C#N)=C\c1c(Cl)cccc1Cl	x	7	x	x	x	x
COc1ccc(/C=C/C(=O)OCC(=O)c2ccc[nH]2)cc1	-12	-2	1	-1	38*	0
N#C/C(=C\c1ccc(O)c(O)c1)C(=O)N1CCCC1	11	4	-8	-7	-1	1
